Bioassay records from PubChem.
Sampled rows, rich in hits. Any-hit rate of the full collection: about 6.5%.
HCMV antiviral: qHTS Assay for inhibitors of the human cytomegalovirus (HCMV) | hit rate 4.5% among 410,000 | activity change, negative = inhibition, % at 57.5 µM | HFF cells, HCMV-luciferase reporter, 72 h; active compounds read low; in the data active = activity change below about -60%; inconclusive = no clear call, values can overlap the other calls; inactive = above about -39%
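Luciferase read-out from HCMV-luciferase-infected HFFs (MOI 1 PFU/cell) 72 h post infection at 37C; compounds added after 16 h cell attachment; activity normalized between buffer-only basal and Salinomycin (10uM) inhibitor controls.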
Lassa entry inh: qHTS for Inhibitors of binding or entry into cells for Lassa Virus; hit rate 1.2% among 300,000; Lassa virus pseudotype entry inhibition, cell reporter; Potency, µM (titrated, usually from 37.9 µM), without a hit: at the highest dose activity change, negative = inhibition, actives largely listed as inhibitors; calls by dose curve; tested in HEK293 cells; also: potency is read from the fitted curve at half-maximal effect; nearly all actives have a fitted effect of over 50% in size
FMDV inh: High Throughput Screening for Foot and Mouth Disease Virus Antivirals | FMDV antiviral cell-based qHTS | Potency, µM (titrated, usually from 57.9 µM), without a hit: top-dose activity change, negative = inhibition, actives largely listed as inhibitors | hit rate 1.2% among 410,000 | AID 1159524, 2015; calls by dose curve; tested in HEK293T cells; also: read-out not given here; potency is read from the fitted curve at half-maximal effect; nearly all actives have a fitted effect of over 45% in size
MARV entry inh: qHTS for inhibitors of binding or entry into cells for Marburg Virus | Marburg virus pseudotyped entry inhibition, cell reporter | Potency, µM (highest dose often 37.8 µM), without a hit: at the top dose activity change, negative = inhibition, usual class: inhibitors | hit rate 1.8% among 300,000 | AID 540276, 2011; calls by dose curve; tested in HEK293 cells; also: potency is read from the fitted curve at half-maximal effect
VACV Venus inh: qHTS for Stage-Specific Inhibitors of Vaccinia Orthopoxvirus: Venus Reporter Primary qHTS. Vaccinia virus Venus reporter expression, fluorescence. Potency, µM (titrated, usually from 36.5 µM), inactives show at the highest dose activity change, negative = inhibition, usual class: inhibitors. hit rate 0.46% among 330,000. AID 720580, 2013; calls by dose curve; tested in A549 cells; also: potency is read from the fitted curve at half-maximal effect; nearly all actives have a fitted effect of over 30% in size
Vaccinia mCherry: qHTS for Stage-Specific Inhibitors of Vaccinia Orthopoxvirus: mCherry Reporter Primary qHTS | Potency, µM (series often up to 36.5 µM), for inactives: at the highest dose activity change, negative = inhibition, hits mostly inhibitors | Vaccinia virus mCherry reporter infection, fluorescence | AID 720579, 2013 | hit rate 0.63% among 310,000; calls by dose curve; tested in A549 cells; also: potency is read from the fitted curve at half-maximal effect; nearly all actives have a fitted effect of over 35% in size
Numbers without * were called inactive; i = inactive; ? = inconclusive; . = no result given; ! = a repeat was not active; [ ] = dose if it differs, or a comment. % is scaled to controls: 0 for no effect and ±100 for the full control effect.

SMILES | HCMV antiviral | Lassa entry inh | FMDV inh | MARV entry inh | VACV Venus inh | Vaccinia mCherry
Cc1ccc(-c2c(C(=O)N(C)Cc3ccccc3)oc(=O)c3ccccc23)cc1 | -65*! | -16%[46.1 µM] | -2% | ? | -14% | -13%
CCCS(=O)(=O)NC(=O)C1(C)CCCN(C(=O)c2cc(C)n(C(C)(C)C)n2)C1 (stereo unspecified) | -64* | . | 5% | . | 6% | 38%
Cc1cc(C)n2cc(CSc3nnnn3-c3ccccc3)nc2n1 | -71* | -3% | -18% | 1% | . | .
O=C(Cc1ccccc1)N1O[C@H]2C=C[C@@H]1C2 | 2 | . | . | . | . | .
CC(=O)N1c2ccc(S(=O)(=O)N3CCC(C(=O)N4CCN(c5cccc(C(F)(F)F)c5)CC4)CC3)cc2CC1C (stereo unspecified) | -66* | . | ? | . | . | .
O=C(Nc1ccc2c(c1)OCCO2)c1ccccc1 | . | ? | -39% | ? | -11% | -11%
CCOC(=O)c1c(C)[nH]c(C(=O)Nc2ccc(C)c(Cl)c2)c1C | . | 6% | . | 7% | . | .
Cc1ccc(-n2nc3c(N4CCC(C(=O)NCCC(C)C)CC4)nnc(C)c3c2C)cc1 | -9 | 15%[46.1 µM] | -12% | . | ? | ?
CCOc1ccc(NC(=O)CN2C(=O)COc3ccc(S(=O)(=O)Nc4ccccc4)cc32)cc1 | 11 | 8%[46.1 µM] | 17% | . | -5% | -12%
COc1cc2c(cc1NC(=O)/C=C/c1ccccc1)oc1ccccc12 | -64* | ? | . | ? | -11% | -5%
COc1ccc(-c2noc(N3CCC(C(=O)NC(C)c4ccccc4)CC3)n2)cc1 (stereo unspecified) | -63* | . | ? | . | -14% | i
Cc1cc(C)nc(NC(=O)Nc2ccc(F)cc2F)n1 | 22 | . | 32% | . | . | .
COc1ccc(CNc2nc(NCc3ccc(OC)cc3)n(C(=O)c3ccccc3[N+](=O)[O-])n2)cc1 | -31 | 4.1µM* | 21% | 5% | -6% | -19%
Cc1nn(-c2ccccc2)c(OC(=O)c2ccc(F)cc2)c1S(=O)(=O)c1ccccc1 | 8 | ? | 9% | -11%[46.1 µM] | -1% | -5%
CCC[C@H]1[C@@H](NS(=O)(=O)c2ccc(C#N)cc2)CC[C@@]23CCCN2C(=O)CCC[C@@H]13 | -2 | . | . | . | . | .
COc1ccc(-c2csc3nc(-c4ccccc4OC)oc(=O)c23)cc1 | -69* | -4%[46.1 µM] | ? | ? | ? | ?
CN(C)C=NC(=O)c1cc(C(=O)c2ccc(Cl)cc2)c[nH]1 | -63* | -2% | 23% | 28%[46.1 µM] | -11% | -6%
C=CCc1c(C)nc2c(OC)cccc2c1Cl | -83* | 6% | 7% | 1% | -14% | -8%
OC(COCC1CC=CCC1)Cn1cnc2ccccc21 (stereo unspecified) | -23 | 1% | ? | ? | . | .
CCOC(=O)C1CCCN(C(=O)c2cc3c(Cl)nc4ccccc4c3s2)C1 (stereo unspecified) | -77* | 9%[46.1 µM] | ? | 8%[46.1 µM] | -15% | -11%
O=C(c1cc(COc2ccc3ncccc3c2)on1)N1CCCC(O)C1 (stereo unspecified) | -63* | -5%[46.1 µM] | -20% | -18%[46.1 µM] | -28% | -10%
COc1cc(Cl)c(C)cc1NC(=O)C1CCCN(c2ncnc3onc(-c4ccc(F)cc4)c23)C1 (stereo unspecified) | -16 | -9%[46.1 µM] | -14% | . | -15% | -2%
COc1ccc(Cl)cc1C(=O)Nc1ccc(S(N)(=O)=O)cc1 | ? | -9% | -13% | 9%[46.1 µM] | -9% | 21%
Cc1ccc(Cl)cc1N1CCN(CCCNc2ncnc3onc(-c4ccc(F)cc4)c23)CC1 | -3 | -26%[46.1 µM] | ? | . | -27% | -28%
O=C(Cc1ccccc1)Nc1c(C(=O)Nc2ccccc2F)oc2ccccc12 | -14 | 12%[46.1 µM] | 2% | 3%[46.1 µM] | -9% | -11%
SMILES | HCMV antiviral | Lassa entry inh | FMDV inh | MARV entry inh | VACV Venus inh | Vaccinia mCherry
CN(C)c1ccc(/C=C/c2ccc3cc(N)ccc3n2)cc1 | . | . | . | . | 12% | 14%
Cc1cc(NC(=O)CSc2nc3ccccc3c(=O)n2C(C)c2ccccc2)no1 (stereo unspecified) | ? | 2.5µM* | -24% | 3.2µM* | -23% | .
CC(=O)NC(c1ccccc1)c1cc([N+](=O)[O-])c2cccnc2c1O (stereo unspecified) | 25 | ? | -19% | ? | ? | ?
O=C(NC1CCCCC1)C1CCCN(S(=O)(=O)c2ccc(F)cc2)C1 (stereo unspecified) | -81* | -4% | -13% | -1%[46.1 µM] | -9% | -13%
CCN(C(=O)Cn1ncc2c1-c1cc(C)ccc1OC2)c1cc(Cl)ccc1OC | -27 | . | -23% | ? | -19% | -23%
COc1cc2nc(N3CCCCC3)nc(NC3CCN(Cc4ccccc4)CC3)c2cc1OC | . | . | . | . | -28% | -7%
CCCCCCn1c(=O)c(C(=O)Nc2ncccc2O)c(O)c2ccccc21 | -73* | . | -18% | . | . | .
Cc1cc(C)c(C#N)c(Nc2ccc3c(c2)OCCO3)n1 | 93 | . | 1% | . | 0% | 6%
O=C(Nc1ccccc1)C1C2CCC3C(CCC21)C3(Cl)Cl (stereo unspecified) | -20 | ? | -5% | 0% | ? | .
CC[n+]1c(/C=C/N(C)c2ccccc2)n(-c2ccccc2)c2ccc(-c3nc4ccccc4s3)cc21 | . | 2.5µM* | 6.3µM* | ? | 4.5µM* | ?
CCCS(=O)(=O)NC(=O)C1(C)CCN(C(=O)c2cc(C)n(C(C)(C)C)n2)C1 (stereo unspecified) | 36 | . | -12% | . | -8% | 5%
Cc1ccc(C(=O)OCC(=O)NC(=O)NCc2ccccc2)cc1C | -2 | . | -7% | . | . | .
O=C(COC(=O)c1ccc(F)c([N+](=O)[O-])c1)NC(=O)NCc1ccccc1 | -12 | ? | 32µM* | ? | -18% | -2%
C#CC[N+](C)(C)C(C#Cc1ccccc1)CC=C (stereo unspecified) | -89* | 22% | 23% | -4% | -27% | -2%
COc1ccccc1NC(=O)c1cc(Sc2nncn2C)nc2ccccc12 | -38 | 0% | -9% | -5% | 11µM* | .
COc1ccc([N+](=O)[O-])cc1NC(=O)Nc1cccc(Cl)c1 | -62* | -10% | ? | -13% | -26% | i
O=C(NCC1CCN(Cc2ccc(F)cc2)CC1)C1CCCN(c2ncnc3c2nc2n3CCCCC2)C1 (stereo unspecified) | -61* | . | -14% | . | . | .
CCOC(c1cc(OC)cc([N+](=O)[O-])c1OC)C(C)C(OC)[C@@H](C)/C=C/CC(=O)OC (stereo partly specified) | . | . | . | 1%[14.2 µM] | . | .
C#CCNC[C@@H]1CSCCS(=O)(=O)N1 | 6 | -3%[46.1 µM] | . | . | . | .
Cc1c(C(=O)NCc2cccc(F)c2)sc2ncnc(NCC3CCCO3)c12 (stereo unspecified) | . | . | -9% | . | 8% | -9%
COc1cc(NC(=O)NCc2ccco2)ccc1-c1ccc(NC(=O)NCc2ccco2)cc1OC | -67* | ? | -27% | ? | -21% | ?
CC(C)c1ccc(CN2C(=O)C(n3cccc3)c3ccccc32)cc1 (stereo unspecified) | -5 | . | . | . | . | .
